The campaign covered roughly 96,000 compounds. About 20,000 (21%) were called active. The list is a sample of the results. Values without a mark were called inactive.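 How the source made its calls: active means CYP2C19 inhibition above a set limit at 5 µM in the primary screen (cut at about 50% in these data); inactive means the rest.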
Each compound was assayed against Cytochrome P450 2C19 (Homo sapiens) (UniProt P33261) (assay: blockers of cytochrome P450 2C19 activity – biochemical, luminescence, ADME assay, primary screen (AID 778;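 further: plate controls were negative control wells for no effect and 2.5 mM tranylcypromine positive control for full effect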)). Details: CYP2C19 Supersomes, luciferin-H EGE luminescence, 30 min; at 5 µM; active compounds read high.
Cytochrome P450 2C19 (Homo sapiens), sequence (P33261 whole entry, looked up): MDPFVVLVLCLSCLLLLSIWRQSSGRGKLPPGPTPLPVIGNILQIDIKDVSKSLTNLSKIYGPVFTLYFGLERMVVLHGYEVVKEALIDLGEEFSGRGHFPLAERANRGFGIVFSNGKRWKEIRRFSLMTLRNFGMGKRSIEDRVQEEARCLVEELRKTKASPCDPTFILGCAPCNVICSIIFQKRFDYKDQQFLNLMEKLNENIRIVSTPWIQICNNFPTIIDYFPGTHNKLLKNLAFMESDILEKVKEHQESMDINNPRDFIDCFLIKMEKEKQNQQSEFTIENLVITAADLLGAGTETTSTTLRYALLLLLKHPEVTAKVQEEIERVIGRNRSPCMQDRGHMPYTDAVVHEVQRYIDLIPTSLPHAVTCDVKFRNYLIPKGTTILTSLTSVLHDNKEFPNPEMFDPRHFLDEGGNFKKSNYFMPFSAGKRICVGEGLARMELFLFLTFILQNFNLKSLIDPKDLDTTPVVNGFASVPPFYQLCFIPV

Structure (SMILES) | inhibition
COC(=O)c1ccc(NC(=O)C(C)N2C(=O)c3ccccc3C2=O)cc1 (stereo unspecified) | 11.8%
Cc1[nH]c2ccc(S(N)(=O)=O)cc2c1C | 13%
NC(=O)CCCC1=NS(=O)(=O)c2ccccc2N1 | -6.5%
CCOc1cccc(-c2nnc3sc(COc4ccc(OC)cc4)nn23)c1 | 19.8%
Cn1c(=O)c(C(=O)Nc2ncccn2)c(O)c2ccccc21 | 7.9%
COc1cccc(OC)c1OCCN1CCN(C(=O)c2ccco2)CC1 | 21%
CS(=O)(=O)Nc1cccc(C2=NN(S(=O)(=O)c3ccccc3)C(c3cccs3)C2)c1 (stereo unspecified) | 72.2% (active)
C=CCn1c(=N)n(CC(O)COc2ccc(OC)cc2)c2ccccc21 (stereo unspecified) | 12.4%
C(=C\c1ccccc1)/CSc1nnc(-c2cccnc2)n1Cc1ccco1 | 72.6% (active)
COc1ccc(N2C(=O)C3CCCN3C2c2cccs2)cc1 (stereo unspecified) | 29.5%
COC(=O)c1c(-c2ccc(C)cc2)csc1N | 24.4%
Cc1ccc(C)c2[nH]c(=O)c(CCNC(=O)CC(C)C)cc12 | 29.7%
CCCNC(=O)NCc1ccc(N2CCCC2=O)cc1 | 3.6%
COCc1[nH]nc2c1C(C1C=CCCC1)C(C#N)=C(N)O2 (stereo unspecified) | 17.2%
CNC(=O)CN1C(=O)c2ccccc2S1(=O)=O | -9.3%
O=C1CC(NNc2ccccc2)C(=O)N1c1cccc(Cl)c1 (stereo unspecified) | 18.7%
CC(=O)CCS(=O)(=O)c1ccc(C)c(C)c1 | 35.1%
Cc1nc(-c2ccccc2)sc1C(=O)/C=C/c1ccccc1 | 16.8%
S=c1[nH]nc(-c2ccc(Cl)cc2)n1CC1CCCO1 (stereo unspecified) | 41.3%
c1ccc(COc2ccccc2CNCc2cccnc2)cc1 | 59.4% (active)
CCn1c(/C=C/c2ccc([N+](=O)[O-])o2)nc2ccccc2c1=O | -3.3%
CCN1CCN(c2ccc([N+](=O)[O-])cc2C(=O)c2ccc(Cl)cc2)CC1 | 5.8%
CCc1ccc(/C=N/NC(=O)c2ccc(OC3CCCC3)cc2)s1 | 25.8%
COC(=O)c1ccc(OCC(=O)NC(C)(C)C)cc1 | 67.1% (active)
O=C(CSCc1cccs1)N1CCCC1 | 16.5%
CCCNC(=O)c1c(N)n(-c2ccc(S(N)(=O)=O)cc2)c2nc3ccccc3nc12 | -13.2%

Structure (SMILES) | inhibition
CCC(C)(NC(=O)c1ccccn1)C(=O)NC1CCCCC1 (stereo unspecified) | 17.6%
Cc1nnc(C)n1/N=C/c1ccc(C(C)C)cc1 | 10.5%
C=CCOc1cccc(CNn2cn[nH]c2=S)c1 | 33.9%
CCOC(=O)c1ccccc1NC(=O)CC1Nc2ccccc2NC1=O (stereo unspecified) | 8.5%
CCn1c(SCC(=O)Nc2ccc3c(c2)OCCO3)nc2c(c1=O)SC(C)C2 (stereo unspecified) | 61.9% (active)
CC1=NN(C(=O)Cc2ccc(C)cc2)C(O)(c2cccnc2)C1 (stereo unspecified) | 62.6% (active)
COc1cccc(-c2nnc(SCCOc3ccc4c(C)cc(=O)oc4c3)o2)c1 | -15.6%
CCOC(=O)CSc1ncc(-c2cccc(Cl)c2)cn1 | 11.1%
c1ccc2c(-c3nn4nnnc4c4ccccc34)cccc2c1 | 78.9% (active)
OC1CN=C2Sc3ccccc3N2C1 (stereo unspecified) | -7.4%
Cc1ccc(Cn2c(NC(=O)c3ccco3)nc3ccccc32)cc1 | -9.7%
CCOC(=O)C1C(=O)OC2(CCCC2)C1C(=O)OCC (stereo unspecified) | 23.9%
O=C(c1ccco1)N1CCN(c2cccc(Cl)c2)CC1 | 19.9%
CSc1nc(C)cc(SC(C(C)=O)C(=O)Nc2ccccc2)n1 (stereo unspecified) | 11.6%
C=C(Br)CN1CCN(CC(=C)Br)CC1 | 9.1%
CCNC(=O)N1CCNC(=O)C1CC(=O)Nc1ccc(C(=O)OCC)cc1 (stereo unspecified) | 3.6%
CCOC(=O)c1cc2occc2n1CC(=O)NC1CCC(C)CC1 (stereo unspecified) | 56.3% (active)
COC(=O)C(NC(=O)c1ccc(OC)cc1)(Nc1ncc(S(=O)(=O)c2ccc([N+](=O)[O-])cc2)s1)C(F)(F)F (stereo unspecified) | 33.8%
Cc1ccc2c(NC(=O)C3CC3)cccc2n1 | 3.3%
CCCOc1ccccc1C1CC(=O)Nc2cc3c(cc21)OCO3 (stereo unspecified) | 99.3% (active)
COc1cccc(NC(=O)c2nn(C34CC5CC(CC(C5)C3)C4)cc2[N+](=O)[O-])c1 | 9.7%
Cc1ccc2cc(CCNC(=O)c3c(-c4ccccc4Cl)noc3C)c(=O)[nH]c2c1 | 21%
N#CC1=C(N)OC2=C(C(=O)CCC2)C1C1CC=CCC1 (stereo unspecified) | 61.1% (active)
CCOc1ccc(-c2cn(S(=O)(=O)c3cccc4nsnc34)nc2N)cc1 | 3.8%
CN(C(=O)CSc1nnc(N)s1)c1c(N)n(Cc2ccccc2)c(=O)[nH]c1=O | -3.1%
Cc1c(Br)cc(C(=O)N2CCCCCC2)c(C)c1C | 96% (active)

Structure (SMILES) | inhibition
c1ccc(CSCCc2ccncc2)cc1 | 99.8% (active)
Cc1ccc(S(=O)(=O)C2(S(=O)(=O)c3ccc(C)cc3)CCCC2)cc1 | 83.3% (active)
CCOC(=O)c1cn(CC(=O)Nc2ccc(C(C)C)cc2)nn1 | 62% (active)
CC(=O)Nc1ccc(S(=O)(=O)N2CCC(N(C)CCC(C)C)CC2)cc1 | 2.5%
COC(=O)c1sccc1NC(=O)c1cc(OC)c(OC)c(OC)c1 | 5.1%
NC(N)=N/N=C/c1ccc(OCc2ccc(Cl)cc2Cl)cc1 | -10.2%
COc1cc(OC)nc(NC(=O)CCl)n1 | -19.8%
COc1ccc(N2CCN(C(=O)CNC(=O)c3ccc(C(C)(C)C)cc3)CC2)cc1 | 3.3%
Cc1ccccc1NC(=S)Nc1cccc([N+](=O)[O-])c1 | 46.2%
COc1ccc(CN2CC(C(=O)NCCN3CCN(c4ccccc4F)CC3)CC2=O)cc1 (stereo unspecified) | -6.5%
CCN1C(=O)c2cccc3c(N)ccc1c23 | 23.7%
CC1=NC2(CCCc3c2no[n+]3[O-])N(O)C1(C)C (stereo unspecified) | -17.9%
CCN(C(=O)CSc1ncn[nH]1)c1cccc2ccccc12 | 63.2% (active)
COc1ccc(NC2CC(=O)N(C)C2=O)cc1 (stereo unspecified) | -10.3%
CCOCCCN1C(=O)CN(C2CCCCC2)C(=O)C1c1ccc(OCC)c(OC)c1 (stereo unspecified) | 0.6%
COc1cc(Cl)c(C)cc1NC(=O)CSc1nnc(-c2ccco2)n1CC(C)C | 96.1% (active)
CCOC(=O)N1CCN(S(=O)(=O)c2cc3c(cc2C)NC(=O)CO3)CC1 | 12.1%
Cc1ccc(-c2ccnc3nc(Sc4ncc(C(F)(F)F)cc4Cl)nn23)cc1 | 0%
Clc1ccccc1-c1cc(COc2ccc3ccccc3c2)no1 | 3.1%
O=C(Nc1nccs1)c1cc(S(=O)(=O)N2CCOCC2)c(Cl)cc1Cl | 12.5%
O=C(Nc1ccccc1N1CCN(c2ccccc2)CC1)c1cccc(F)c1 | 79.2% (active)
O=C(CCn1c(=S)[nH]c2ccccc2c1=O)NCCCN1CCCC1=O | 5.4%
CSc1cc(C)n(-c2ccccc2C)c(=S)c1C(C)=O | -14.7%
Cn1c(=O)[nH]c(=O)c2c1nc(Br)n2CCCCSc1nc2ccccc2o1 | 38.5%
O=c1c2ccccc2nc2n1C(CSc1ccc(Cl)cc1)CN2 (stereo unspecified) | 18.3%
C#CCNc1nc(C(C)C)nc2c1nnn2Cc1ccccc1F | 37.3%

Structure (SMILES) | inhibition
CCOC(=O)N1CCC(Nc2c(NCCCN3CCN(CC)CC3)c(=O)c2=O)CC1 | 4%
OC(COc1cccc2ccccc12)CN1CCN(c2ccccn2)CC1 (stereo unspecified) | 88.8% (active)
CN(C(=O)C1CCOC1)c1nnc(-c2cccnc2)s1 (stereo unspecified) | 5.3%
COc1cc2[nH]c(=S)n(CCN3CCCCC3C)c(=O)c2cc1OC (stereo unspecified) | -5.5%
CCC(=O)Nc1ccc(C(=O)CSc2nnc(CNc3ccc(Cl)cc3)o2)cc1OC | 11%
Cc1ccccc1C(=O)Nc1cccc(-c2nnc(SCC(=O)O)n2C)c1 | -18.4%
COc1ccc2c(Cl)c(-c3nnco3)sc2c1 | 19%
CC(C)Oc1ccc(CCc2n[nH]c(=S)n2Cc2ccccc2)cc1 | 16.7%
COc1ccc2[nH]c(C)c(CCN(Cc3cccs3)C(=S)Nc3ccccc3OC)c2c1 | 25.1%
COc1ccc(NC(=O)/C(Cl)=C(/Cl)S(=O)Cc2ccc(C)cc2)cn1 (stereo unspecified) | 33.8%
COC(=O)C(C)n1cnc2c(nnn2-c2cccc(Cl)c2)c1=O (stereo unspecified) | 24.7%
O=C(Cn1nnc(-c2ccccc2)n1)NCc1ccc2c(c1)OCO2 | 25.4%
CO/N=C/c1ccc(N2CCN(C(=O)c3cccc(Cl)c3)CC2)c([N+](=O)[O-])c1 | 33.8%
CCc1nn(-c2cc(Oc3cccc4ccccc34)nc(-c3ccccc3)n2)c(N)c1C#N | 0.4%
O=C(c1ccc(-n2cnnn2)cc1)N1CCN(C(c2ccccc2)c2ccccc2)CC1 | 71.6% (active)
COC(=O)c1ccc(Oc2nc(Nc3ccc(F)cc3)nc(N3CCCC3)n2)cc1 | 32.3%
Fc1ccc(Cn2nnnc2C(c2cccs2)N2CCCCCC2)cc1 (stereo unspecified) | 96% (active)
COc1ccc(Oc2c(Cl)cnn(-c3ccccc3)c2=O)cc1 | 29.7%
Brc1cccc(-c2nnc3n2CCC3)c1 | -4.8%
O=S(=O)(O)c1nc2ccccc2n1Cc1ccc(Cl)cc1Cl | 11.3%
c1cncc(-c2nnc3n2C2(CCCCC2)Cc2ccccc2-3)c1 | 3%
Oc1c(C=Nc2cccc3nsnc23)ccc2ccccc12 | 45.4%
CC(=O)N1CCN(c2cccc(C)c2C)CC1 | -2.5%

From PubChem BioAssay AID778 (Sanford-Burnham Center for Chemical Genomics, 2007)
